Results from the supplement of paper PMC10681739.

Target: T1, ETS1 (UniProt P14921)
T1 sequence: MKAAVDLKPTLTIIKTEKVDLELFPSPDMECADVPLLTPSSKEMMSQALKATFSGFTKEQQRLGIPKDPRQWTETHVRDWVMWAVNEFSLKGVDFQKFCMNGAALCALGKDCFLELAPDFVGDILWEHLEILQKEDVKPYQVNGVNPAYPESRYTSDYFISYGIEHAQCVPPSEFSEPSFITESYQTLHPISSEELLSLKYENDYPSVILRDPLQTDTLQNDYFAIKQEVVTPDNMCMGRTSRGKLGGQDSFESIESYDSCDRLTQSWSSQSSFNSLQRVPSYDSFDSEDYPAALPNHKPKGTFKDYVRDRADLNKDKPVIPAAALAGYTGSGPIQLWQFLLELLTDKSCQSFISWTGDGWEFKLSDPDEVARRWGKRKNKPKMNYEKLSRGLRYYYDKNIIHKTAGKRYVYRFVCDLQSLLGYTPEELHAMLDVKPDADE
Test: ETS1 binding intensity (PBM fluorescence), ETS1 alone (arbitrary fluorescence units); higher = stronger binding
Details: ETS1 concentration 1 nM; RUNX1 concentration 0 nM
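For RUNX1 binding intensity (PBM fluorescence), RUNX1 alone in this document: Full-length recombinant human RUNX1 bound to double-stranded 36-bp genomic probes on a high-density microarray, scored as Alexa488 fluorescence per spot via anti-RUNX1 antibody, median of four replicate spots.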

Sequence	ETS1 binding intensity
GCTGTCCGTTTCCGAGATGTTAATGCGGGATCTTGC	473
TCATAAGGAAGTGGAGTGTAGTAACCACAGGCCCCG	417
TTTTTTCCGCCTGTAGGGTCACATTGTGGTTGATTG	446
TAAGTGAATTTCCTGCCCGCCTCCGCCCACAGCGTA	775
GGGGCTGGGAAAGGATGTGGTAAGGGCCAGTCAGTC	884
TTTATCATGAATGCAGGATGTGGGCAAACTCGCATC	2340
CCGGGCTGCGGAAGGCGGGAATTCTGCGGTTCGCGG	405
TTCATCTCTCACTTCCTGTGGTGACGGCTGACGGGG	4120
TCATTCTCTGATAAAGGAAGTGGTTACAGCACAATT	2910
TGCTCAAATGCAGGATGTGGTCTGAGAGTTTCTCCT	1910
TCTGCCGCCAGCCCATCCGCGACCGCATCCAGATCT	346
CTCCATCTGCCCGGAAAACCGCAGCCGCCCCAACCT	841
CAATGGATGGCCACATCCTCACCACAAACTGAGTCA	368
ACGGTGTGTCTCATTTCCTGTGGGTAACAGGCACCA	2120
CCTTTCCGCGAGACCTTCCGCGGTTATCCAGCGAGT	372
GCCGTAGCGGAAGAGTGTTCGTGGTCATGTGACGCC	671
TAGACTAACAGGGGAGGAAGTGGGTTGCAAGCCGTG	2030
AGAAACATCCTGCCCAGCCACCTGACCACAAGGCAC	377
TCCTCCGTTTCCGTAGTTCCGAGTTGCGGTTTCTCC	487
GCACCGTACCCGGAACTGCTCCCTCCCGCAGGCGCA	539

Sequence	ETS1 binding intensity
TGGGCAAGATATCCTGGAAGTGGTTAAAAAAAATTA	687
GGAGGGGCTGGCCGGAAGTGAACCGCAGAGCACGCT	11600
TCCAGGATGTGGGATGCCGTGCTGTACCGCATGTCA	498
ATACCGGCGCATCCGGATTTTGAAGCCGCAGTGGAC	728
GTCCCCGACTTCCGCTCTCGGTTGGTGGTTGGCTTT	2370
CGGGACTTCCTGTCTTCCCTGTTGCGGAGCTCTGAA	1720
TTGGTTGTTGCCAGAGGATGTGGGTTGGCGGGGGAG	1690
GCCCAGTTCTCGCATCCGGTCTGCGGCGCGCTCGGG	4380
TTTCTGACACTCTCAGGATGTGGGTTTTCGCACTGT	1230
AGTTTCTCAGCTTCCTGTGTGGTTTTCTTGATCTGC	1480
GCGCAAGGATCCGGTTTGTTGTGGTGTGGGGAGGGG	517
AACACCTCACACTTCCTGCCCACAAGATAAGAGCCT	895
ACTCGGGAATGTCCGGTCGTGGTAAGCAGGGTGGCA	516
ACAGATACAGCCTCAGGAAGTGGTTTTGTATCTCTG	3200
AAAGCAAAGTCAAGAGGATGTGGTGACCAATTCTGC	1320
CCTCGCCCCCTTCCGCACCCACCCCACCGCGCTCCG	807
GTGAACTTCCTCCCCCACTGCCTATTTTTACCGCAG	624
GCAATGCCGCTACCGGAAGTGCGGGTCGCGCTCCCG	26000
GTTGGGTGGGGAAGTGGATGGTGGTTTTGGCAGAGG	542
GCGCGGCCAGAGAAAGGATGTGGTATAGCAGAAAGT	1260

Target: RUNX1 (UniProt Q01196)
Sequence (Q01196 whole entry): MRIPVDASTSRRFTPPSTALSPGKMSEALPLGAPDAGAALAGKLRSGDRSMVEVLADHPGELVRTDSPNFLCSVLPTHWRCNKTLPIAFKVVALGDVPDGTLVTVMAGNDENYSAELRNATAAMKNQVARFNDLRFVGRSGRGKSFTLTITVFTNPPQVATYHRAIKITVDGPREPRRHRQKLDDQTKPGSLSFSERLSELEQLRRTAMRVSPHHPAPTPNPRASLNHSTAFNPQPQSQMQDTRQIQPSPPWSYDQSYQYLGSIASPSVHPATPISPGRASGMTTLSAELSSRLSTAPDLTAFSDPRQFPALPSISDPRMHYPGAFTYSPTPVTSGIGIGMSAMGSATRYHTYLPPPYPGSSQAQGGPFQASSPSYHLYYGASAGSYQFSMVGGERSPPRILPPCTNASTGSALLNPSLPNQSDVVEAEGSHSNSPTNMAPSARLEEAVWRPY
Test: RUNX1 binding intensity (PBM fluorescence), RUNX1 alone (arbitrary fluorescence units); higher = stronger binding
Details: RUNX1 concentration 2 nM; ETS1 concentration 0 nM
Protocol: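 Cooperative gcPBM on 36-bp genomic probes with neighbouring ETS1 and RUNX1 sites. Recombinant human RUNX1 (2 nM) was incubated alone or with ETS1 (25 nM) and detected with anti-RUNX1 antibody plus Alexa488 secondary. Values are medians over 4 replicate spots; the RUNX1+ETS1 data were normalised to the RUNX1-only data. The probes sit in constant array flanks that are not printed.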

Sequence	RUNX1 binding intensity
GCTGTCCGTTTCCGAGATGTTAATGCGGGATCTTGC	920
TCATAAGGAAGTGGAGTGTAGTAACCACAGGCCCCG	829
TTTTTTCCGCCTGTAGGGTCACATTGTGGTTGATTG	1000
TAAGTGAATTTCCTGCCCGCCTCCGCCCACAGCGTA	809
GGGGCTGGGAAAGGATGTGGTAAGGGCCAGTCAGTC	749
TTTATCATGAATGCAGGATGTGGGCAAACTCGCATC	749
CCGGGCTGCGGAAGGCGGGAATTCTGCGGTTCGCGG	1230
TTCATCTCTCACTTCCTGTGGTGACGGCTGACGGGG	1030
TCATTCTCTGATAAAGGAAGTGGTTACAGCACAATT	822
TGCTCAAATGCAGGATGTGGTCTGAGAGTTTCTCCT	693
TCTGCCGCCAGCCCATCCGCGACCGCATCCAGATCT	1250
CTCCATCTGCCCGGAAAACCGCAGCCGCCCCAACCT	28600
CAATGGATGGCCACATCCTCACCACAAACTGAGTCA	939
ACGGTGTGTCTCATTTCCTGTGGGTAACAGGCACCA	935
CCTTTCCGCGAGACCTTCCGCGGTTATCCAGCGAGT	1160
GCCGTAGCGGAAGAGTGTTCGTGGTCATGTGACGCC	718
TAGACTAACAGGGGAGGAAGTGGGTTGCAAGCCGTG	683
AGAAACATCCTGCCCAGCCACCTGACCACAAGGCAC	1280
TCCTCCGTTTCCGTAGTTCCGAGTTGCGGTTTCTCC	12000
GCACCGTACCCGGAACTGCTCCCTCCCGCAGGCGCA	930

Sequence	RUNX1 binding intensity
TGGGCAAGATATCCTGGAAGTGGTTAAAAAAAATTA	739
GGAGGGGCTGGCCGGAAGTGAACCGCAGAGCACGCT	1070
TCCAGGATGTGGGATGCCGTGCTGTACCGCATGTCA	652
ATACCGGCGCATCCGGATTTTGAAGCCGCAGTGGAC	673
GTCCCCGACTTCCGCTCTCGGTTGGTGGTTGGCTTT	894
CGGGACTTCCTGTCTTCCCTGTTGCGGAGCTCTGAA	780
TTGGTTGTTGCCAGAGGATGTGGGTTGGCGGGGGAG	897
GCCCAGTTCTCGCATCCGGTCTGCGGCGCGCTCGGG	828
TTTCTGACACTCTCAGGATGTGGGTTTTCGCACTGT	797
AGTTTCTCAGCTTCCTGTGTGGTTTTCTTGATCTGC	1620
GCGCAAGGATCCGGTTTGTTGTGGTGTGGGGAGGGG	814
AACACCTCACACTTCCTGCCCACAAGATAAGAGCCT	1660
ACTCGGGAATGTCCGGTCGTGGTAAGCAGGGTGGCA	803
ACAGATACAGCCTCAGGAAGTGGTTTTGTATCTCTG	682
AAAGCAAAGTCAAGAGGATGTGGTGACCAATTCTGC	685
CCTCGCCCCCTTCCGCACCCACCCCACCGCGCTCCG	2040
GTGAACTTCCTCCCCCACTGCCTATTTTTACCGCAG	1820
GCAATGCCGCTACCGGAAGTGCGGGTCGCGCTCCCG	749
GTTGGGTGGGGAAGTGGATGGTGGTTTTGGCAGAGG	960
GCGCGGCCAGAGAAAGGATGTGGTATAGCAGAAAGT	865
